The results in this text go back to paper PMC11006913.

Holding throughout (test): PBM; 200 nM protein, PBS
Holding throughout (conditions): dsDNA, one strand shown

Assay [1] has as its target HESX1 (Homo sapiens, UniProt Q9UBX0 95-180, R165K).
Assay [2] has as its target SHOX (Homo sapiens, UniProt O15266 103-189).
Assay [3] concerns the target HESX1 (Homo sapiens, UniProt Q9UBX0 95-180).
For a further assay, the target named is MSX2 (Homo sapiens, UniProt P35548 130-214, R199I).
Assay [4] concerns the target ALX1 (Homo sapiens, UniProt Q15699 118-204, L144V).
The target in assay [5] is SHOX (Homo sapiens, UniProt O15266 103-189, R173C).
SHOX (Homo sapiens, UniProt O15266 103-189, R173C), sequence (O15266 103-189 R173C): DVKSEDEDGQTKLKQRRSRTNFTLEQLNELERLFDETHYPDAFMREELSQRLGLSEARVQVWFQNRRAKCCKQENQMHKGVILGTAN
Assay [6] has as its target ALX1 (Homo sapiens, UniProt Q15699 118-204, L144R).
In assay [7] the target is PROP1 (Homo sapiens, UniProt O75360 56-141).
PROP1 (Homo sapiens, UniProt O75360 56-141), sequence (O75360 56-141): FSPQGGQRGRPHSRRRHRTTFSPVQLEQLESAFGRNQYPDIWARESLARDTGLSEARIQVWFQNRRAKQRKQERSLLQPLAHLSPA
Assay [8] deals with HESX1 (Homo sapiens, UniProt Q9UBX0 95-180, R109Q).
HESX1 (Homo sapiens, UniProt Q9UBX0 95-180, R109Q), sequence (Q9UBX0 95-180 R109Q): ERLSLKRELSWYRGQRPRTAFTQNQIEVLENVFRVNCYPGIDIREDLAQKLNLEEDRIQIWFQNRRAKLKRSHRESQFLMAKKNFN
Assay [9] has as its target PROP1 (Homo sapiens, UniProt O75360 56-141, R99H).
In assay [10] the target is HESX1 (Homo sapiens, UniProt Q9UBX0 95-180, P111T).
HESX1 (Homo sapiens, UniProt Q9UBX0 95-180, P111T), sequence (Q9UBX0 95-180 P111T): as the sequence (Q9UBX0 95-180 R109Q) above, with Q15R, P17T counted along it
Assay [11] addresses PROP1 (Homo sapiens, UniProt O75360 56-141, F88S).
For assay [12], the target named is HESX1 (Homo sapiens, UniProt Q9UBX0 95-180, F115L).
HESX1 (Homo sapiens, UniProt Q9UBX0 95-180, F115L), sequence (Q9UBX0 95-180 F115L): as the sequence (Q9UBX0 95-180 R109Q) above, with Q15R, F21L counted along it
Assay [13] deals with ALX1 (Homo sapiens, UniProt Q15699 118-204).
ALX1 (Homo sapiens, UniProt Q15699 118-204), sequence (Q15699 118-204): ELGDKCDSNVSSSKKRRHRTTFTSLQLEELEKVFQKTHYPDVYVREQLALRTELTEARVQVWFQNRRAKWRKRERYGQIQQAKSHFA
A further assay deals with ALX4 (Homo sapiens, UniProt Q9H161 200-286, Q225E).
ALX4, sequence (Q9H161 200-286 Q225E): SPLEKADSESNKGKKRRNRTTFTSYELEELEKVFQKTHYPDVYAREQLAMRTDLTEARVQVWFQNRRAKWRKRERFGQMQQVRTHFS
Assay [14] concerns the target ALX3 (Homo sapiens, UniProt O95076 139-225, N203Q).
In assay [15] the target is ALX3 (Homo sapiens, UniProt O95076 139-225).
ALX3 (Homo sapiens, UniProt O95076 139-225), sequence (O95076 139-225): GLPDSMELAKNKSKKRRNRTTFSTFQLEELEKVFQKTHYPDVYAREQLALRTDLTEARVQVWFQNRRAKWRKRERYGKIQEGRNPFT
Assay [16] has as its target ALX3 (Homo sapiens, UniProt O95076 139-225, L168Q).
Assay [17] deals with ALX3 (Homo sapiens, UniProt O95076 139-225, L168V).
ALX3 (Homo sapiens, UniProt O95076 139-225, L168V), sequence (O95076 139-225 L168V): as the sequence (O95076 139-225) above, with L30V counted along it
In assay [18] the target is ALX3 (Homo sapiens, UniProt O95076 139-225, N203S).
ALX3 (Homo sapiens, UniProt O95076 139-225, N203S), sequence (O95076 139-225 N203S): as the sequence (O95076 139-225) above, with N65S counted along it

PROP1 (Homo sapiens, UniProt O75360 56-141, R99H), sequence (O75360 56-141 R99H): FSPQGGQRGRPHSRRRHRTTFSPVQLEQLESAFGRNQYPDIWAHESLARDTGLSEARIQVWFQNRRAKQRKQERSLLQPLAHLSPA
MSX2, sequence (P35548 130-214 R199I): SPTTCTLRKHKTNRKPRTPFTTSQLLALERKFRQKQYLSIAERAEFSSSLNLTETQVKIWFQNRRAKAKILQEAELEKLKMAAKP
SHOX (Homo sapiens, UniProt O15266 103-189), sequence (O15266 103-189): as the sequence (O15266 103-189 R173C) above, with C71R counted along it
ALX3 (Homo sapiens, UniProt O95076 139-225, L168Q), sequence (O95076 139-225 L168Q): as the sequence (O95076 139-225) above, with L30Q counted along it
ALX3 (Homo sapiens, UniProt O95076 139-225, N203Q), sequence (O95076 139-225 N203Q): as the sequence (O95076 139-225) above, with N65Q counted along it
HESX1 (Homo sapiens, UniProt Q9UBX0 95-180, R165K), sequence (Q9UBX0 95-180 R165K): as the sequence (Q9UBX0 95-180 R109Q) above, with Q15R, R71K counted along it
ALX1 (Homo sapiens, UniProt Q15699 118-204, L144R), sequence (Q15699 118-204 L144R): as the sequence (Q15699 118-204) above, with L27R counted along it
ALX1 (Homo sapiens, UniProt Q15699 118-204, L144V), sequence (Q15699 118-204 L144V): as the sequence (Q15699 118-204) above, with L27V counted along it
PROP1 (Homo sapiens, UniProt O75360 56-141, F88S), sequence (O75360 56-141 F88S): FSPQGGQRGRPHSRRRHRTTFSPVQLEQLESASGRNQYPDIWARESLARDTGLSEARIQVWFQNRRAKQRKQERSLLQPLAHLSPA
HESX1 (Homo sapiens, UniProt Q9UBX0 95-180), sequence (Q9UBX0 95-180): as the sequence (Q9UBX0 95-180 R109Q) above, with Q15R counted along it

For ACAATTAG, the binding signal with HESX1 [1] was 11.8 upbm affinity estimate (log intensity, higher = more binding, comparable within an allelic series); in the assay with SHOX [2], 11.6 upbm affinity estimate (log intensity, higher = more binding, comparable within an allelic series); in the assay with HESX1 [3] it was 12.1 upbm affinity estimate (log intensity, higher = more binding, comparable within an allelic series); in the assay with MSX2, 12.6 upbm affinity estimate (log intensity, higher = more binding, comparable within an allelic series); with ALX1 [4], 11.2 upbm affinity estimate (log intensity, higher = more binding, comparable within an allelic series); with SHOX [5], 9.13 upbm affinity estimate (log intensity, higher = more binding, comparable within an allelic series). In addition, the binding signal with ALX1 [6] is 10.8 upbm affinity estimate (log intensity, higher = more binding, comparable within an allelic series); in the assay with PROP1 [7] it was 11.1 upbm affinity estimate (log intensity, higher = more binding, comparable within an allelic series); with HESX1 [8], 8.66 upbm affinity estimate (log intensity, higher = more binding, comparable within an allelic series); with PROP1 [9] it was 11 upbm affinity estimate (log intensity, higher = more binding, comparable within an allelic series); with HESX1 [10], 10.4 upbm affinity estimate (log intensity, higher = more binding, comparable within an allelic series); with PROP1 [11] it was 7.51 upbm affinity estimate (log intensity, higher = more binding, comparable within an allelic series). Moreover, the binding signal is 7.42 upbm affinity estimate (log intensity, higher = more binding, comparable within an allelic series) in the assay with HESX1 [12] and 12 upbm affinity estimate (log intensity, higher = more binding, comparable within an allelic series) with ALX1 [13].
With AATTAGCG, the binding signal with HESX1 [1] is 11.8 upbm affinity estimate (log intensity, higher = more binding, comparable within an allelic series); in the assay with SHOX [2] it was 12 upbm affinity estimate (log intensity, higher = more binding, comparable within an allelic series); with ALX4, 13.1 upbm affinity estimate (log intensity, higher = more binding, comparable within an allelic series); with HESX1 [3], 11.9 upbm affinity estimate (log intensity, higher = more binding, comparable within an allelic series); in the assay with MSX2 it was 12.4 upbm affinity estimate (log intensity, higher = more binding, comparable within an allelic series); with ALX1 [4], 11.7 upbm affinity estimate (log intensity, higher = more binding, comparable within an allelic series). In addition, the binding signal with ALX3 [14] was 8.21 upbm affinity estimate (log intensity, higher = more binding, comparable within an allelic series); with SHOX [5], 9.63 upbm affinity estimate (log intensity, higher = more binding, comparable within an allelic series); with ALX1 [6], 11.3 upbm affinity estimate (log intensity, higher = more binding, comparable within an allelic series); with ALX3 [15], 12.4 upbm affinity estimate (log intensity, higher = more binding, comparable within an allelic series); with PROP1 [7], 11.2 upbm affinity estimate (log intensity, higher = more binding, comparable within an allelic series); in the assay with HESX1 [8], 8.95 upbm affinity estimate (log intensity, higher = more binding, comparable within an allelic series). Moreover, the binding signal in the assay with PROP1 [9] is 11.2 upbm affinity estimate (log intensity, higher = more binding, comparable within an allelic series); in the assay with ALX3 [16], 10.4 upbm affinity estimate (log intensity, higher = more binding, comparable within an allelic series); with HESX1 [10], 10.6 upbm affinity estimate (log intensity, higher = more binding, comparable within an allelic series); with ALX3 [17], 9.93 upbm affinity estimate (log intensity, higher = more binding, comparable within an allelic series); with PROP1 [11], 7.48 upbm affinity estimate (log intensity, higher = more binding, comparable within an allelic series); in the assay with HESX1 [12], 7.68 upbm affinity estimate (log intensity, higher = more binding, comparable within an allelic series). Further, the binding signal is 12.6 upbm affinity estimate (log intensity, higher = more binding, comparable within an allelic series) in the assay with ALX1 [13] and 8.38 upbm affinity estimate (log intensity, higher = more binding, comparable within an allelic series) with ALX3 [18].
On to CAATTAGG, for which the binding signal with HESX1 [1] was 12.5 upbm affinity estimate (log intensity, higher = more binding, comparable within an allelic series); in the assay with SHOX [2] it was 12.1 upbm affinity estimate (log intensity, higher = more binding, comparable within an allelic series); with ALX4, 12.8 upbm affinity estimate (log intensity, higher = more binding, comparable within an allelic series); with HESX1 [3], 12.7 upbm affinity estimate (log intensity, higher = more binding, comparable within an allelic series); with MSX2 it was 12.7 upbm affinity estimate (log intensity, higher = more binding, comparable within an allelic series); with ALX1 [4], 11.5 upbm affinity estimate (log intensity, higher = more binding, comparable within an allelic series). The binding signal with ALX3 [14] is 8.27 upbm affinity estimate (log intensity, higher = more binding, comparable within an allelic series); with SHOX [5], 9.72 upbm affinity estimate (log intensity, higher = more binding, comparable within an allelic series); with ALX1 [6] it was 10.9 upbm affinity estimate (log intensity, higher = more binding, comparable within an allelic series); in the assay with ALX3 [15] it was 12.2 upbm affinity estimate (log intensity, higher = more binding, comparable within an allelic series); with PROP1 [7], 11.3 upbm affinity estimate (log intensity, higher = more binding, comparable within an allelic series); in the assay with HESX1 [8], 9.39 upbm affinity estimate (log intensity, higher = more binding, comparable within an allelic series). Also, the binding signal was 11.5 upbm affinity estimate (log intensity, higher = more binding, comparable within an allelic series) with PROP1 [9]; 10.4 upbm affinity estimate (log intensity, higher = more binding, comparable within an allelic series) with ALX3 [16]; 11.2 upbm affinity estimate (log intensity, higher = more binding, comparable within an allelic series) with HESX1 [10]; 9.81 upbm affinity estimate (log intensity, higher = more binding, comparable within an allelic series) with ALX3 [17]; 7.6 upbm affinity estimate (log intensity, higher = more binding, comparable within an allelic series) with PROP1 [11]; 7.73 upbm affinity estimate (log intensity, higher = more binding, comparable within an allelic series) with HESX1 [12]. For the same sequence, the binding signal in the assay with ALX1 [13] is 12.1 upbm affinity estimate (log intensity, higher = more binding, comparable within an allelic series); in the assay with ALX3 [18] it was 8.37 upbm affinity estimate (log intensity, higher = more binding, comparable within an allelic series).
Consider AGGGACCG, for which the binding signal is 6.62 upbm affinity estimate (log intensity, higher = more binding, comparable within an allelic series) in the assay with HESX1 [1]; 7.23 upbm affinity estimate (log intensity, higher = more binding, comparable within an allelic series) in the assay with SHOX [2]; 6.41 upbm affinity estimate (log intensity, higher = more binding, comparable within an allelic series) with HESX1 [3]; 7.13 upbm affinity estimate (log intensity, higher = more binding, comparable within an allelic series) in the assay with SHOX [5]; 6.42 upbm affinity estimate (log intensity, higher = more binding, comparable within an allelic series) with HESX1 [8]; 6.58 upbm affinity estimate (log intensity, higher = more binding, comparable within an allelic series) with HESX1 [10]. Further, the binding signal with HESX1 [12] was 6.26 upbm affinity estimate (log intensity, higher = more binding, comparable within an allelic series).
For the sequence AATTAACT, the binding signal in the assay with HESX1 [1] was 12.1 upbm affinity estimate (log intensity, higher = more binding, comparable within an allelic series); with SHOX [2] it was 11.8 upbm affinity estimate (log intensity, higher = more binding, comparable within an allelic series); in the assay with ALX4, 13.4 upbm affinity estimate (log intensity, higher = more binding, comparable within an allelic series); with HESX1 [3], 12.2 upbm affinity estimate (log intensity, higher = more binding, comparable within an allelic series); with MSX2 it was 12.4 upbm affinity estimate (log intensity, higher = more binding, comparable within an allelic series); in the assay with ALX1 [4] it was 11.7 upbm affinity estimate (log intensity, higher = more binding, comparable within an allelic series). The binding signal was 8.48 upbm affinity estimate (log intensity, higher = more binding, comparable within an allelic series) with ALX3 [14]; 9.37 upbm affinity estimate (log intensity, higher = more binding, comparable within an allelic series) in the assay with SHOX [5]; 11.4 upbm affinity estimate (log intensity, higher = more binding, comparable within an allelic series) with ALX1 [6]; 12.5 upbm affinity estimate (log intensity, higher = more binding, comparable within an allelic series) with ALX3 [15]; 11.5 upbm affinity estimate (log intensity, higher = more binding, comparable within an allelic series) with PROP1 [7]; 9.2 upbm affinity estimate (log intensity, higher = more binding, comparable within an allelic series) with HESX1 [8]. The binding signal in the assay with PROP1 [9] is 11.4 upbm affinity estimate (log intensity, higher = more binding, comparable within an allelic series); with ALX3 [16] it was 10.7 upbm affinity estimate (log intensity, higher = more binding, comparable within an allelic series); with HESX1 [10], 10.7 upbm affinity estimate (log intensity, higher = more binding, comparable within an allelic series); with ALX3 [17] it was 10.2 upbm affinity estimate (log intensity, higher = more binding, comparable within an allelic series); in the assay with PROP1 [11] it was 7.8 upbm affinity estimate (log intensity, higher = more binding, comparable within an allelic series); with HESX1 [12] it was 7.81 upbm affinity estimate (log intensity, higher = more binding, comparable within an allelic series). Further, the binding signal with ALX1 [13] was 12.3 upbm affinity estimate (log intensity, higher = more binding, comparable within an allelic series); with ALX3 [18] it was 8.69 upbm affinity estimate (log intensity, higher = more binding, comparable within an allelic series).
